# According to PubChem BioAssay AID2315 (National Center for Advancing Translational Sciences (NCATS), 2010):
# The whole screen tested about 290,000 compounds, of which about 27,000 (9.3%) were called active. The list comes from a sample in which actives are over-represented; it also holds similar structures and randomly drawn compounds. A number with no mark means an inactive call. Cut-off read from the data, not from the text of the source: active = inhibition mostly above about 28% (no sharp cut-off); inactive = mostly below about 43%.
# Assay: A qHTS for Small Molecule Inhibitors of Shiga Toxin; note: 0% is about no effect
# Settings: Vero cells, Shiga toxin protein synthesis inhibition reporter; at 38.7 µM, hits give high values
row,Structure (SMILES),inhibition
1,COc1cccc(CN(C)CC(O)COC(c2ccccc2)c2ccccc2C)c1 (stereo not given),-8.7%
2,CC1(C)C2CCC1(CS(=O)(=O)NCCc1c[nH]c3ccccc13)C(=O)C2 (stereo not given),23.7%
3,O=C(NNC(=S)NC1CC2CCC1C2)c1ccc(Cl)cc1 (stereo not given),12.4%
4,O=C(NCCc1ccc2c(c1)OCCO2)c1cc2ccccc2o1,5.6%
5,O=C(NCc1ccncc1)C(=O)NCC1OCCN1S(=O)(=O)c1ccc(Br)cc1 (stereo not given),-17%
6,COCCNC(=O)COc1ccccc1C,-1.68%
7,COc1ccc(/C(C)=N/NC(=O)c2ccc3nc[nH]c3c2)cc1,-11.9%
8,CCc1[nH]nc(C(=O)N2CCCC(CO)(Cc3ccc(F)cc3F)C2)c1C (stereo not given),-13.8%
9,COc1ccc(CCNc2nc3ccc(C)cc3n3cnnc23)cc1OC,4.18%
10,CNC(=O)CN1C(=O)NC(c2ccccc2)(c2ccccc2)C1=O,-7.36%
11,Cc1sc2ncn(CC(=O)NCCCC(=O)NCc3ccc(F)cc3)c(=O)c2c1C,-6.98%
12,COc1cc(NC(=O)c2cccnc2SC)cc(OC)c1,10.8%
13,COc1cc(-c2n[nH]c(=S)n2Cc2ccccc2)cc(OC)c1OC,-7.08%
14,Cc1cc(O)c(NC(=O)c2ccc(C)c([N+](=O)[O-])c2)cc1C,57.7% (active)
15,OC(c1nnc(-c2ccccc2)o1)c1cccs1 (stereo not given),111% (active)
16,S=C(NCCCc1ccccc1)Nc1ccc(Br)cc1,0.943%
17,COC(=O)c1sc(NC(=S)NC(=O)c2ccc(C)cc2)nc1C,38.9%
18,COc1ccc(/C=N\NC(=O)c2sc(N)nc2C)cc1OC,15.2%
19,COc1ccc(C(=O)/C=C/c2ccc(OC3CSC3)cc2)cc1,2.97%
20,Cc1nc2sc3c(c2c(=O)n1NC(=O)CCl)CCCC3,-6.21%
21,COc1ccccc1N1N=C(c2cccs2)CC1c1ccccc1 (stereo not given),36.3% (active)
22,Cc1cc(NC(=O)CSc2nc3c(cc2C#N)CCCCC3)no1,78.8% (active)
23,Clc1ccc2nc(CSc3ccccc3)cn2c1,31.5% (active)
24,Cc1ccc(-c2noc(CSc3nnc(-c4ccccc4)n3C)n2)cc1,-2.98%

row,Structure (SMILES),inhibition
1,O=C(CCN1C(=O)[C@@H]2Cc3ccccc3CN2C1=O)NCCc1ccccc1,-8.8%
2,CCS(=O)(=O)N1CCC(N2CCN(c3ccccc3)CC2)CC1,-4.18%
3,Cc1nc([N+](=O)[O-])cn1CC(=O)Nc1ccc(Cl)cc1,-12.3%
4,CCN1CCN(C2CCCCC2NS(=O)(=O)c2ccc(Cl)cc2)CC1 (stereo not given),-12.5%
5,C/C(=N\NC(=S)NC1CCCCC1)c1ccc(C)o1,52.7% (active)
6,COc1ccc(S(=O)(=O)NCCCCOc2ccc(Cl)cc2)cc1,-5.02%
7,Cc1nc(N2CCCCC2)sc1C=O,17.8%
8,O=C(NCCN1CCOCC1)c1c(F)c(F)c(F)c(F)c1F,33.6%
9,O=C(Cn1c(=O)n(CC2CS2)c2ccccc21)N1CCCCC1 (stereo not given),-7.24%
10,COc1ccccc1N(CC(=O)Nc1ccccc1C(=O)N1CCCC1)S(C)(=O)=O,-2.57%
11,CC(=O)Nc1ccc(C(=O)Nc2nc(-c3cc(C)n(Cc4ccccc4)c3C)cs2)cc1,-6.21%
12,O=C(NCc1ccco1)c1cc2sccc2n1Cc1ccc(F)cc1,59.6%
13,COc1ccc(-c2cc(C(=O)NC(C(=O)O)C(C)C)c(C)o2)cc1OC (stereo not given),46.9%
14,CC(=O)c1cccc(OCc2cc(C(=O)NC(C)Cc3cccnc3)no2)c1 (stereo not given),36.9%
15,C=CCc1cccc2cc(C(=O)OCC)c(=O)oc12,2.24%
16,CC(=O)NCCC(=O)Nc1nc(-c2ccc3c(c2)OCCO3)cs1,50% (active)
17,COc1ccc2oc(-c3cccc(NC(=O)CSc4ccc(Cl)cc4)c3)nc2c1,13.6%
18,C=CCC1(CC=C)CCCN1C(=O)c1cc(COc2ccc(-n3cncn3)cc2)on1,40.9%
19,CO/N=C/CC(=O)c1ccc(OC)cc1,91.1% (active)
20,O=C(N/N=C/c1cccnc1)c1ccc(NC(=O)c2ccc(F)cc2)cc1,12.4%
21,COc1cc(CNCc2ccc(OC)c3ccccc23)cc(OC)c1OC,-2.52%
22,COc1ccc(/C=C/C(=O)c2cc(Br)ccc(=O)c2O)cc1,7.73%
23,CCCCC(CC)C(=O)Nc1ccc(Cl)cn1 (stereo not given),6.98%
24,CC(C)c1ccc(/C=C/C(=O)NNC(=O)c2cccnc2)cc1,0.769%

row,Structure (SMILES),inhibition
1,CN(Cc1nc2ccccc2s1)C(=O)c1ccc(F)cc1,27.2%
2,CCn1cc(C(=O)NCCC(=O)NCCO)c(=O)c2cc3c(cc21)OCO3,-8.77%
3,Cc1ccnc(NC(=O)c2ccoc2C)c1,62.3% (active)
4,N/C(=N\OC(=O)c1cc(-c2ccccc2)nc2ccccc12)c1ccncc1,15.3%
5,COc1ccccc1C(=O)OCC(=O)NCCNC(=O)COC(=O)c1ccccc1OC,-3.42%
6,COc1ccccc1OCc1ccc(C(=O)N2CCN(C)CC2)o1,10.1%
7,Cc1ccc(S(=O)(=O)NCC(=O)N2CCOCCOCCOCCOCC2)cc1,-2.1%
8,O=C(Nc1ccon1)c1sc2ccccc2c1Cl,88% (active)
9,O=C(Nc1ccc(-c2nnc(-c3ccccc3)o2)cc1)C1CCCO1 (stereo not given),93.5% (active)
10,COc1ccc(CCCc2nnc(SCc3nc4ccccc4c(=O)[nH]3)n2C)cc1,-10.2%
11,CCCSc1nc2[nH]ncc2c(=O)[nH]1,-9.31%
12,COc1ccc(C(=O)CC(=O)C(=O)Nc2cc([N+](=O)[O-])ccc2OC)cc1,-3.5%
13,O=C(Cn1ncc(N2CCCC2)c(Br)c1=O)c1ccc(Cl)cc1,37.7% (active)
14,Cc1ccc(Cl)cc1NC(=O)c1ccccn1,31.5% (active)
15,COc1ccc(CCNC(=O)CS(=O)(=O)Cc2nc(-c3ccc(C)cc3)oc2C)cc1OC,3.34%
16,CCCC(C)c1nnc(NC(=O)C2CC(=O)N(c3ccc(OCC)cc3)C2)s1 (stereo not given),-3.18%
17,Cc1ccc(CS(=O)Cc2ccc(C(=O)N3CCOCC3)o2)cc1 (stereo not given),-2.85%
18,CCCC(C)NC(=O)C1CCN(C(=O)C2CC(=O)N(c3ccc(C)cc3)C2)CC1 (stereo not given),9.21%
19,COc1ccc(-c2nn(-c3ccccc3)cc2/C=C\C(=O)Nc2ccc(C(=O)O)cc2)cc1,-20.1%
20,C=CCNC(=O)COc1coc(CN2CCN(Cc3ccccc3)CC2)cc1=O,-1.93%
21,CCc1ccccc1NC(=O)CSc1nnc(-c2ccncc2)o1,6.43%
22,CCOc1ccc(OCC)c(-c2c(=O)n(OCc3ccc(Cl)cc3)c3ccccc3[n+]2[O-])c1,10.2%
23,Cc1ccccc1C(=O)NC(=S)NC1CC1,24.6%
24,COc1ccc2[nH]c(C(=O)N3CCN(C)CC3)c(C)c2c1,-9.68%

row,Structure (SMILES),inhibition
1,O=C(CSc1nnc(-c2c[nH]c3ccccc23)o1)c1ccccc1,22.5% (active)
2,O=C(c1ccc2c(c1)N(Cc1ccc(F)cc1)C(=O)c1ccccc1S2(=O)=O)N1CCN(c2ccccn2)CC1,-2.78%
3,Cc1cc(Nc2ccccc2)n(CCC#N)n1,-1.92%
4,CCCc1nc(NCc2ccc3c(c2)OCO3)c2nnn(Cc3ccccc3Cl)c2n1,7.73%
5,CC1CCC(NC(=O)c2ccc(N3CCCC3=O)cc2)CC1 (stereo not given),56.6% (active)
6,O=C(Cn1nnc(-c2ccccc2)n1)NCc1ccccc1,-10.9%
7,O=C(NCCCc1ccccc1)C1CCC(=O)N(CCc2ccc(Cl)cc2)C1 (stereo not given),35.2% (active)
8,CCC(C)N(C)C1CCN(C(=S)Nc2ccc(OC)cc2)CC1 (stereo not given),-9.08%
9,COc1ccccc1NC(=O)CSc1nc2sc3c(c2c(=O)n1-c1ccccc1)CCN(C)C3,35.8% (active)
10,Cc1cccc(C)c1NC(=O)CS(=O)CC(=O)N1CCN(c2ccccc2)CC1 (stereo not given),-9.06%
11,O=C(Nc1ccccc1)OCc1cc(-c2ccc(Cl)cc2)on1,-25%
12,Cc1cccc(-n2cnc(C(=O)Nc3cccnc3)c2)n1,101% (active)
13,COc1ccc(-n2nc(C(=O)Nc3cc(OC)c(OC)c(OC)c3)c3ccccc3c2=O)c(OC)c1,-1.7%
14,Cc1occc1C(=O)Nc1nnc(C2CCCCC2)s1,60.1% (active)
15,CCC(C(=O)NCc1cccnc1)n1nc(C)c2sc3ccccc3c2c1=O (stereo not given),-2.63%
16,O=C(c1ccco1)N1CCN(Cc2cccc(C(F)(F)F)c2)CC1,-13.9%
17,CCOC(=O)c1ccc2[nH]c3c(c2c1)CCCC3NC=O (stereo not given),90.9%
18,CCc1nn(-c2cc(Oc3cccc4ccccc34)nc(-c3ccccc3)n2)c(N)c1C#N,-16.3%
19,CCOC(=O)c1ccccc1NC(=O)COC(=O)CCC(=O)N1CCOCC1,-9.24%
20,COc1ccc(-c2nnc(NC(=O)CS(=O)(=O)c3ccc(Cl)cc3)o2)c(OC)c1,3.54%
21,Cc1cccc(N2CCN(C(=O)CCS(=O)(=O)c3ccc4c(c3)NC(=O)C(C)S4)CC2)c1C (stereo not given),-11.3%
22,CCc1ccc(NC(=O)CCNS(=O)(=O)c2cccs2)cc1,53.4% (active)
23,Cc1nn(-c2ccccc2)c2c1c(C)c(CCC(=O)NCC1CCCO1)c(=O)n2C (stereo not given),-2.28%
